Laboratory results reported in PubChem BioAssay AID651947 (Broad Institute, 2012).
Entries with a potency or affinity are not part of this list. Results filed as inconclusive are left out. Calls of active or inactive are those of the source.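 How the source made its calls: active means luminescence drop in HepG2 cells whose fitted half-effect dose is at most twice the top valid dose; inconclusive means flat curve with 30 to 70% signal loss, or unreliable fit; inactive means the rest.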

experiment: cytotoxicity in HepG2 cells, dose response, cytotoxicity control, cell-based, plate reader, dry powder (AID 651947); conditions: HepG2 viability, ATP luminescence (CellTiter-Glo), 48 h, stronger effect = lower value; at 26 µM unless noted

Which max activity does the source give for `CN(Cc1ccccc1)c1nnc(-c2ccccc2)o1` here?
The max activity was -28.2% (inactive).

For `CCSc1nnc(-c2ccccc2)o1`, which max activity is on record?
The max activity was 23.2% [at 12 µM] (inactive).

For `O=S(Cc1ccccc1)c1nnc(-c2ccccc2)o1` (centres undefined), which max activity is on record?
Its max activity is -53.1% (inactive).

For `c1ccc(Cn2cc(CSc3nnc(-c4ccccc4)o3)nn2)cc1`, which max activity is on record?
Its max activity is -41.8% (inactive).

With `Cc1cccc(CSc2nnc(-c3ccc(Cl)cc3)o2)n1` as the compound, how does the max activity read?
Its max activity is 26% [at 0.38 µM] (inactive).

For `FC(F)(F)c1cccc(-c2nnc(SCc3ccccc3)o2)c1`, which max activity is on record?
Its max activity is 20.7% [at 12 µM] (inactive).

For `c1ccc(CSc2nnc(C3CCCC3)o2)cc1`, which max activity is on record?
Its max activity is -59.1% [at 6 µM] (inactive).

For `c1ccc(-c2nnc(SCc3ncco3)o2)cc1`, which max activity is on record?
The max activity was 8.06% [at 0.195 µM] (inactive).

With `Fc1ccc(Cn2cc(CSc3nnc(C4CCCC4)o3)nn2)cc1` as the compound, how does the max activity read?
The max activity was -18.5% [at 6 µM] (inactive).

Which max activity does the source give for `c1ccc(-c2nnc(SCc3ccccn3)o2)cc1` here?
Its max activity is 18.8% (inactive).

With `CS(=O)(=O)c1ccccc1CSc1nnc(-c2ccccc2)o1` as the compound, how does the max activity read?
Its max activity is -12.5% [at 12 µM] (inactive).

With `CS(=O)(=O)c1ccccc1-c1nnc(SCc2ccccc2)o1` as the compound, how does the max activity read?
Its max activity is 22.6% [at 3 µM] (inactive).

With `Fc1cccc(CSc2nnc(-c3ccccc3)o2)c1` as the compound, how does the max activity read?
The max activity was -9.21% [at 12 µM] (inactive).

With `COc1ccc(CSc2nnc(-c3ccc(Cl)cc3)o2)nc1` as the compound, how does the max activity read?
Its max activity is 20.3% [at 0.8 µM] (inactive).

Which max activity does the source give for `c1ccc(-c2nnc(SC3CCCCC3)o2)cc1` here?
The max activity was -38.4% (inactive).

For `[O-][n+]1ccccc1CSc1nnc(-c2ccccc2)o1`, which max activity is on record?
The max activity was -47.8% [at 1.6 µM] (inactive).

Which max activity does the source give for `N#Cc1ccc(-c2nnc(SCc3ccccc3)o2)cc1` here?
Its max activity is 15.9% [at 1.6 µM] (inactive).

Which max activity does the source give for `Cc1cccc(-c2nnc(SCc3ccccc3)o2)c1` here?
Its max activity is -20.2% [at 0.38 µM] (inactive).

Which max activity does the source give for `Fc1ccccc1-c1nnc(SCc2ccccc2)o1` here?
The max activity was -29.8% [at 0.195 µM] (inactive).
